Data on 35 compounds can be found in PubChem BioAssay (EPA / NIEHS).

Results filed as inconclusive are left out. Activity calls are given as the source filed them. How the source made its calls: active means hit-call score of the fitted dose curve at least 0.9, where 1 is the maximum; inconclusive means response in the unintended direction; inactive means score below 0.9.

Read-out in the test: alkyl and aryl transferase (GSTA2), GSTA2 (gene 2939)
The experiment in a line: CLD_GSTA2_6hr: CellzDirect (CLD) Gene Expression Assay for alkyl and aryl transferase (GSTA2) at 6 hours (AID 2283666). The procedure: CLD_6hr is a cell-based, multiplexed-readout assay that uses hepatocyte, a human liver primary cell, with measurements taken at 6 hours after chemical dosing in a 96-well plate.CLD_GSTA2_6hr is one of 16 assay component(s) measured or calculated from the CLD_6hr assay. It is designed to make measurements of mRNA induction, a form of inducible reporter, as detected with chemiluminescence signals by Quantitative Nuclease Protection Assay (qNPA) technology.Data from the assay component CLD_GSTA2_6hr was analyzed at the endpoint, CLD_GSTA2_6hr, in the positive analysis fitting direction relative to DMSO as the negative control and baseline of activity. Using a type of inducible reporter, gain-of-signal activity can be used to understand changes in the reporter gene as they relate to the gene GSTA2. Furthermore, this assay endpoint can be referred to as a primary readout. To generalize the intended target to other relatable targets, this assay endpoint is annotated to the transferase intended target family, where subfamily is alkyl and aryl transferase.
Human hepatocyte cultures were treated daily for two consecutive days with fresh dosing solutions containing appropriate concentrations of the 320 ToxCast chemicals (chemical identities were blinded to CellzDirect and other ToxCast collaborators), vehicle control (0.2% DMSO), and positive control inducers as summarized in Table 1. Due to the large number of treatment groups and chemicals examined, the ToxCast chemicals were divided into two groups (spanning two independent cultures of hepatocytes from separate donor preparations (Hu778: ToxCast plates 1 and 2; Hu776: ToxCast plates 3 and 4). Each preparation of human hepatocyte cultures was treated with respective vehicle control, medium only control, set of six positive controls/reference chemicals for the five hepatic receptor pathways, and a subset of eight of the ToxCast chemicals (indoxacarb, pyrithiobac-sodium, norflurazon, cyhalofop-butyl, methomyl, thiram, acetochlor, and propiconazole). These replicate data, coupled with internal replicates designed within the blinded ToxCast chemical library, provided additional data to evaluate interindividual differences between hepatocyte preparations and their potential impact on chemical profiles.Cell morphology and integrity were evaluated using phase-contrast microscopy as an indicator of hepatocyte cell health (Tyson & Green, 1987). Cultures for each treatment group (i.e., media, vehicle [0.2% DMSO], positive control inducers [multiple concentrations], and the ToxCast chemicals [multiple concentrations]) were observed and cell morphology was assessed relative to vehicle control cultures at each harvest time point (0, 6, 24, or 48 h). […] Images were evaluated at the conclusion of the study to assess changes in cell integrity and account for the effects of chemical exposure on uncharacteristic changes in concentration-dependent gene expression profiles. The results from these determinations of apparent cytotoxicity were annotated (yes/no) alongside the corresponding qNPA data for reference.At the conclusion of each treatment period, hepatocyte cultures (96-well) were washed with 1 volume of HBSS, lysed by addition of 25 ul ArrayPlate lysis buffer (HTG, Tucson, AZ), and 70 ul/well of Denaturation Oil, denatured by incubation at 95C for 10 min, and frozen at approximately -70C until analysis by nuclease protection assay (qNPA) (Roberts et al., 2007). For qNPA analysis, cell lysates were thawed at 50C for approximately 30 min, qNPA probes were added, and samples were incubated at 95C for 10 min to begin the detection process by denaturing the target RNA, dissociating the duplexes and secondary structure hybridization. At the conclusion of the hybridization period, S1 nuclease reagent was added to each sample to digest all nonprotected nucleotides at 50C for 60-90 min. […]
In the case of `C[C@H]1[C@H](c2ccc(Cl)cc2)SC(=O)N1C(=O)NC1CCCCC1`, the compound was called inactive.
As for `CC1(c2ccc(Oc3ccccc3)cc2)OC(=O)N(Nc2ccccc2)C1=O` (stereo not given), the result was inactive.
Consider `O=C(O)CCCOc1ccc(Cl)cc1Cl`, for which the compound was called inactive.
As to `CCOc1nc(NC)nc(NC(=O)NS(=O)(=O)c2ccccc2C(=O)OC)n1`, the call was inactive.
For `CCS(=O)(=O)c1cccnc1S(=O)(=O)NC(=O)Nc1nc(OC)cc(OC)n1`, the compound was classed as inactive.
For `C#CCN1C(=O)COc2cc(F)c(N3C(=O)C4=C(CCCC4)C3=O)cc21`, the call was inactive.
Consider `CCOC1Oc2ccc(OS(C)(=O)=O)cc2C1(C)C` (stereo not given), for which the compound was called inactive.
As for `CNC(=O)CSP(=S)(OC)OC`, the entry is “inactive”.
As for `Oc1cc(Cl)ccc1Oc1ccc(Cl)cc1Cl`, the entry is “inactive”.
Regarding `N#Cc1c(Cl)c(Cl)c(Cl)c(C#N)c1Cl`, the call was inactive.
For `CC(C)(C)C(O)C(Oc1ccc(Cl)cc1)n1cncn1` (stereo not given), the outcome was inactive.
Take `O=[N+]([O-])c1c(Cl)c(Cl)c(Cl)c(Cl)c1Cl`: the call was inactive.
Regarding `CCCN(CCC)c1c([N+](=O)[O-])cc(C(F)(F)F)cc1[N+](=O)[O-]`, the compound was called inactive.
As for `N#CN`, the call was inactive.
On to `O=C(Nc1ccccc1)Nc1cnns1`, for which the result was inactive.
As for `CCC(C)(C)C(=O)OC1=C(c2ccc(Cl)cc2Cl)C(=O)OC12CCCCC2`, the entry is “inactive”; as for `CCC(C)(NC(=O)c1cc(Cl)c(C)c(Cl)c1)C(=O)CCl` (stereo not given), “inactive”; as for `OCCOc1ccccc1`, “inactive”.
In the case of `O=[N+]([O-])/N=C1\NCCN1Cc1ccc(Cl)nc1` it was “inactive”; in that of `O=C(NC(=O)c1c(F)cccc1F)Nc1ccc(OC(F)(F)C(F)OC(F)(F)F)c(Cl)c1` (stereo not given), “inactive”.
For the compound `CC(C)OC(=O)Nc1cccc(Cl)c1`, the outcome was inactive.
As to `CCc1ccc(C(=O)NN(C(=O)c2cc(C)cc(C)c2)C(C)(C)C)cc1`, the compound was classed as inactive.
As for `COC(=O)c1ccccc1CS(=O)(=O)NC(=O)Nc1nc(OC)cc(OC)n1`, the entry is “inactive”; as for `CNC(=O)Oc1cccc(N=CN(C)C)c1`, “inactive”.
Consider `CC(C)(C)C(O)/C(=C\c1ccc(Cl)cc1Cl)n1cncn1` (stereo not given), for which the call was inactive.
For the compound `Oc1ccc(Cl)cc1Cc1ccccc1`, the compound was classed as inactive.
As for `CN1CSC(=S)N(C)C1`, the call was inactive.
With `COC(=O)c1ccccc1S(=O)(=O)NC(=O)N(C)c1nc(C)nc(OC)n1`, the compound was classed as inactive.
On to `CCN(CC)C(=O)SCc1ccc(Cl)cc1`, for which the call was inactive.
Take `Clc1ccccc1-c1nnc(-c2ccccc2Cl)nn1`: the call was inactive.
For the compound `O=C(O)COc1ccc(Cl)cc1Cl`, the compound was classed as inactive.
As for `CCOCN(C(=O)CCl)c1c(C)cccc1CC`, the result was inactive.
Take `CC1(C)C(C=C(Cl)Cl)C1C(=O)OC(C#N)c1ccc(F)c(Oc2ccccc2)c1` (stereo not given): the result was inactive.
`[2H]C1([2H])[n+]2ccccc2-c2cccc[n+]2C1([2H])[2H]`: the outcome was inactive.
On to `ClC1C(Cl)C(Cl)C(Cl)C(Cl)C1Cl` (stereo not given), for which the compound was called inactive.
